This note sets out measurements from article PMC5540273 (PLoS ONE, 2017).

Each structure is given as a SMILES string.

Among the test systems are GRK1; GRK4; GRK7; GSK3A; GSK3B; HCK; HIPK1; HIPK2; HIPK3; HIPK4; HPK1; HUNK; ICK; IGF1R.
Settings in all cases: concentration: 1 μM, replicates: in singlicate; n = 1
A further experiment concerns T1, GRK2.
T1 construct: gene ADRBK1

In a further experiment the test system is T2, GRK3.
T2 construct: gene ADRBK2

For the next experiment, the system named is T3, HASPIN.
T3 construct: gene GSG2

The next experiment relates to T4, IKK-alpha.
T4 construct: gene CHUK

The next experiment relates to T5, IKK-beta.
T5 construct: gene IKBKB

The subject of the next experiment is T6, IKK-epsilon.
T6 construct: gene IKBKE
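Also: KINOMEscan kinase panel screen.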

Consider `Cl.Cl.c1ccc(-c2cc3ccncc3cc2OC2CCNCC2)cc1` [GSK1122999], for which the “%Inh” value in the experiment with GRK1 is 0%; with GRK2, 0%; in the experiment with GRK3, 0%; in the experiment on GRK4, 9%; in the experiment with GRK7 it was 10%; in the experiment with GSK3A, 21%. For the same compound, the “%Inh” value in the experiment on GSK3B worked out at 18%; in the experiment on HASPIN, 89%; in the experiment with HCK it was 0%; in the experiment with HIPK1, 5%; in the experiment with HIPK2, 0%; in the experiment on HIPK3, 20%. For the same compound, the “%Inh” value is reported as 0% in the experiment with HIPK4; 51% in the experiment with HPK1; 27% in the experiment with HUNK; 0% in the experiment with ICK; 0% with IGF1R; 72% in the experiment with IKK-alpha. Further, the “%Inh” value amounted to 98.7% with IKK-beta and 9% in the experiment with IKK-epsilon.
Consider `Clc1cccc(-c2nc(Nc3ccncc3)c3ccccc3n2)c1` [GW873004], for which the “%Inh” value in the experiment with GRK1 is reported as 10%; in the experiment with GRK2 it was 0%; in the experiment with GRK3, 0%; in the experiment with GRK4 it was 0%; with GRK7, 0%; in the experiment on GSK3A, 0%. The “%Inh” value in the experiment on GSK3B was 0%; with HASPIN, 50%; in the experiment on HCK, 26%; in the experiment with HIPK1, 43%; in the experiment with HIPK2, 25%; in the experiment on HIPK3, 2%. For the same compound, the “%Inh” value in the experiment with HIPK4 is 22%; with HPK1, 0%; in the experiment with HUNK it was 53%; with ICK, 0%; in the experiment on IGF1R, 0%; in the experiment with IKK-alpha it was 0%. For the same compound, the “%Inh” value with IKK-beta and in the experiment with IKK-epsilon was 0% in each case.
In the case of `CCCc1ccc(S(=O)(=O)NC2CCN(c3ccnc(Nc4ccc(OC)cc4)n3)C2)cc1` (centres unmarked) [GSK1379737], the “%Inh” value is 0% in the experiment on GRK1; 0% with GRK2; 67% with GRK3; 0% with GRK4; 0% in the experiment with GRK7; 7% in the experiment on GSK3A. Besides, the “%Inh” value turned out to be 8% with GSK3B; 14% with HASPIN; 0% in the experiment with HCK; 0% in the experiment on HIPK1; 0% in the experiment with HIPK2; 8% with HIPK3. Further, the “%Inh” value was determined as 0% in the experiment on HIPK4; 31% in the experiment with HPK1; 10% with HUNK; 0% in the experiment with ICK; 8% in the experiment on IGF1R; 36% with IKK-alpha. The “%Inh” value in the experiment with IKK-beta and in the experiment on IKK-epsilon was 0% in each case.
For the compound `Cl.c1ccc(Cn2ccc3cc(Nc4ncnc5ccccc45)ccc32)cc1` [GW275568], the “%Inh” value in the experiment on GRK1 amounted to 9%; in the experiment on GRK2, 0%; in the experiment on GRK3, 0%; in the experiment on GRK4, 0%; in the experiment with GRK7, 0%; with GSK3A, 11%. The “%Inh” value is 7% with GSK3B; 1% in the experiment on HASPIN; 0% in the experiment with HCK; 3% in the experiment with HIPK1; 0% with HIPK2; 9% with HIPK3. Further, the “%Inh” value in the experiment with HIPK4 came to 0%; in the experiment on HPK1, 31%; with HUNK, 3%; in the experiment with ICK, 0%; in the experiment with IGF1R, 0%; in the experiment on IKK-alpha it was 0%. Besides, the “%Inh” value with IKK-beta is given as 0%; in the experiment with IKK-epsilon it was 24%.
Take `c1ccc(-c2ccc3c(-c4ccnc(Nc5ccc6c(c5)OCCO6)n4)cnn3n2)cc1` [GW818941]: the “%Inh” value in the experiment with GRK1 is 0%; in the experiment on GRK2, 7%; in the experiment with GRK3 it was 0%; in the experiment with GRK4, 11%; in the experiment on GRK7, 0%; in the experiment on GSK3A it was 12%. Further, the “%Inh” value in the experiment with GSK3B worked out at 0%; in the experiment with HASPIN it was 0%; with HCK it was 16%; with HIPK1, 0%; with HIPK2 it was 0%; in the experiment on HIPK3, 0%. Further, the “%Inh” value in the experiment on HIPK4 is reported as 21%; with HPK1, 47%; in the experiment on HUNK, 0%; with ICK, 8%; with IGF1R, 9%; in the experiment on IKK-alpha, 21%. For the same compound, the figures for the “%Inh” value with IKK-beta and with IKK-epsilon were 14% and 6%, respectively.
Take `Cc1cccc(-c2nc(Nc3ccc4[nH]nnc4c3)c3ccccc3n2)n1` [GW867587]: the “%Inh” value amounted to 3% in the experiment on GRK1; 0% in the experiment on GRK2; 24% in the experiment with GRK3; 0% with GRK4; 0% in the experiment with GRK7; 0% in the experiment with GSK3A. In addition, the “%Inh” value in the experiment with GSK3B is listed as 0%; in the experiment on HASPIN it was 0%; in the experiment on HCK it was 10%; with HIPK1 it was 0%; in the experiment with HIPK2, 0%; in the experiment with HIPK3, 0%. For the same compound, the “%Inh” value in the experiment on HIPK4 was found to be 0%; with HPK1, 0%; with HUNK it was 37%; with ICK, 0%; in the experiment on IGF1R, 0%; with IKK-alpha it was 0%. The “%Inh” value in the experiment on IKK-beta and in the experiment on IKK-epsilon was 0% in each case.
Regarding `Fc1ccc(-c2ncn(CCCNCc3ccccc3)c2-c2ccncc2)cc1`, the “%Inh” value in the experiment on GRK1 is given as 12%; in the experiment with GRK2, 0%; in the experiment with GRK3, 0%; in the experiment on GRK4, 12%; with GRK7, 5%; in the experiment on GSK3A it was 8%. In addition, the “%Inh” value in the experiment on GSK3B worked out at 28%; with HASPIN it was 12%; in the experiment on HCK it was 7%; with HIPK1, 25%; in the experiment on HIPK2, 23%; with HIPK3, 45%. The “%Inh” value is on record as 0% in the experiment on HIPK4; 8% with HPK1; 7% in the experiment on HUNK; 12% in the experiment on ICK; 4% with IGF1R; 0% in the experiment on IKK-alpha. Further, the “%Inh” value was determined as 9% in the experiment with IKK-beta and 10% in the experiment with IKK-epsilon.
Take `Cc1ccc(C)c(NC(=O)NCCNc2ccnc(Nc3ccc(F)cc3)n2)c1` [GSK1379878]: the “%Inh” value with GRK1 is 0%; in the experiment with GRK2 it was 0%; with GRK3 it was 17%; in the experiment on GRK4, 0%; in the experiment on GRK7 it was 0%; in the experiment on GSK3A it was 3%. The “%Inh” value in the experiment with GSK3B was determined as 0%; with HASPIN, 4%; in the experiment on HCK, 0%; in the experiment with HIPK1 it was 0%; in the experiment with HIPK2 it was 0%; in the experiment on HIPK3, 0%. The “%Inh” value came to 0% in the experiment with HIPK4; 28% with HPK1; 0% in the experiment with HUNK; 0% in the experiment with ICK; 0% with IGF1R; 0% in the experiment on IKK-alpha. For the same compound, the “%Inh” value came out at 0% in the experiment on IKK-beta and 9% in the experiment on IKK-epsilon.
`FC(F)(F)c1ccc(-c2nn3ncccc3c2-c2ccnc(Nc3cccc(C(F)(F)F)c3)n2)cc1` [GW828205]: the “%Inh” value was found to be 11% in the experiment with GRK1; 0% in the experiment with GRK2; 0% with GRK3; 25% in the experiment on GRK4; 0% with GRK7; 1% in the experiment with GSK3A. The “%Inh” value in the experiment on GSK3B was found to be 10%; with HASPIN, 0%; in the experiment on HCK, 10%; with HIPK1, 39%; with HIPK2, 0%; in the experiment on HIPK3, 0%. Also, the “%Inh” value in the experiment on HIPK4 came to 11%; in the experiment on HPK1, 0%; in the experiment on HUNK, 32%; in the experiment with ICK, 0%; in the experiment on IGF1R it was 3%; in the experiment with IKK-alpha, 0%. Besides, the “%Inh” value with IKK-beta and in the experiment on IKK-epsilon was 0% in each case.
Turning to `C[C@@H]1CCN(C(=O)CO)C[C@@H]1N(C)c1ncnc2[nH]ccc12`, the “%Inh” value with GRK1 came out at 16%; with GRK2, 17%; in the experiment on GRK3 it was 22%; in the experiment with GRK4, 0%; in the experiment on GRK7, 25%; with GSK3A it was 0%. Also, the “%Inh” value in the experiment on GSK3B is recorded as 0%; with HASPIN, 8%; in the experiment on HCK, 25%; in the experiment with HIPK1, 15%; in the experiment with HIPK2 it was 0%; in the experiment with HIPK3, 0%. Moreover, the “%Inh” value in the experiment with HIPK4, in the experiment with HPK1, in the experiment with HUNK, with ICK, in the experiment with IGF1R and in the experiment on IKK-alpha was 0% in each case. For the same compound, the “%Inh” value in the experiment on IKK-beta and with IKK-epsilon was 0% in each case.
